# High-throughput results from PubChem.
# hcDAF12 agonist: H. contortus DAF-12 nuclear receptor activators, primary screen, cell-based, luminescence, HEK293, lit1-tk-luc reporter; HEK293 hcDAF-12 lit1-tk-luc reporter; 0% DMSO, 100% Δ7-dafachronic acid; activation, % at 6.8 µM; 370,000 compounds, 1.4% hits; AID 652067, 2013;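 active = activation above the mean of all tested compounds plus 3 SD, cut at about 5.5% in these data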;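 also: 100% = response to 3 µM Δ7-dafachronic acid high control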
# ssDAF-12 act: S. stercoralis DAF-12 nuclear receptor activators, primary screen, cell-based, luminescence, HEK293, GRIP1 co-expression, lit1-tk-luc; HEK293 ssDAF-12/GRIP1 lit1-tk-luc reporter; % of 3 µM dafachronic acid response; activation, % at 6.8 µM; 370,000 compounds, 1% hits;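 active = activation above the mean over all tested compounds plus 3 SD, cut at about 0.9% in these data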;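 also: 0% = DMSO-only wells and 100% = 3 µM delta7-dafachronic acid wells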
# DAX1 inh-1: DAX1 (NR0B1) inhibitors on StAR promoter, primary screen, cell-based, luminescence, SF-1 (NR5A1), full-length DAX-1; 370,000 compounds, 1.1% hits; HEK293T StAR-luciferase reporter, SF-1/DAX-1 repression relief; inhibition, % at 6.8 µM;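 active = inhibition above the mean over all tested compounds plus 3 SD, cut at about 3.6% in these data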;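 also: 0% = DAX-1 cells with DMSO and 100% = cells lacking DAX-1 with DMSO; higher inhibition means more luminescence from relief of DAX-1 repression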
# SMARCA2 act: SMARCA2 (BRM) function activators, primary screen, cell-based, luminescence, high throughput; AID 652017, 2013; 370,000 compounds, 1% hits; activation, % at 9.1 µM; MG213 cells, MMTV-luciferase reporter, dexamethasone, overnight; in the data active = activation above about 7.8%;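 also: 0% = vehicle wells and 100% = reference activator wells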
# hgDAF12 agonist: H. glycines DAF-12 receptor agonists, primary screen, cell-based, luminescence, HEK293, GAL4 fusion, UAS-luciferase; 370,000 compounds, 1.8% hits; Nuclear hormone receptor DAF-12 (Heterodera glycines), GAL4 fusion; HEK293 GAL4-hgDAF12 UAS-luciferase reporter, agonist luminescence; normalized to butyrate control; activation, % at 6.8 µM;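 active = activation above a cutoff set at the mean of all screened compounds plus 3 SD, cut at about 10% in these data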;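 also: 0% = DMSO wells and 100% = sodium butyrate wells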
# DAX1 inh-2: DAX1 (NR0B1) inhibitors, primary screen, cell-based, HEK293, Gal4-DAX1, luciferase luminescence | AID 504766, 2011 | Nuclear receptor subfamily 0 group B member 1 (Homo sapiens), P51843 | inhibition, % at 6.75 µM | HEK293 Gal4-DAX1 luciferase reporter | 340,000 compounds, 0.99% hits;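 active = inhibition above the mean over all tested compounds plus 3 SD, cut at about 4.2% in these data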;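 also: 0% = DAX1-transfected cells with DMSO and 100% = empty-vector control cells with DMSO; inhibition shows as a rise in luminescence from relieved DAX1 repression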
# LXRb hcDAF ctr: LXR agonists, Gal4 luciferase reporter, confirmation, counter-screen for hcDAF-12 agonist project, cell-based, luminescence, HEK293, H. contortus campaign | HEK293 Gal4-LXR tk-luc reporter, 24 h; normalized: DMSO 0%, positive control 100% | 3,400 tested, under 10 active | activation, % at 6.8 µM | shares compounds with hcDAF12 agonist;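 active = mean percent activation of the reporter above a cutoff set as the average over tested compounds plus their standard deviation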
# Target sequence (P55055 whole entry, looked up, the tested form may be a part): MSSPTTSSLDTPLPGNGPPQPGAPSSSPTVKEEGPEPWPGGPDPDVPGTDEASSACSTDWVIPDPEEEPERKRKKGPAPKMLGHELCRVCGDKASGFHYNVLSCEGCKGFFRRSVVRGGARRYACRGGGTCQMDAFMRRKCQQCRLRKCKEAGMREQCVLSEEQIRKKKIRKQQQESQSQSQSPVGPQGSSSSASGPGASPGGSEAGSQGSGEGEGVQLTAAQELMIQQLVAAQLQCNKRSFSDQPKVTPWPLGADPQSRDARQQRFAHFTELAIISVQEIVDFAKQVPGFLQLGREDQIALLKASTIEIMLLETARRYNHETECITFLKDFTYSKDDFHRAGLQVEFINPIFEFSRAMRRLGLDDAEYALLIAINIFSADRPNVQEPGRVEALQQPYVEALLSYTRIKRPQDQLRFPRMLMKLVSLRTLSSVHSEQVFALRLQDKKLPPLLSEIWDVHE
# hcDAF12 ag: H. contortus DAF-12 receptor agonists, confirmation, cell-based, luminescence, HEK293, lit1-tk-luc, triplicate; shares compounds with hcDAF12 agonist; HEK293 hcDAF-12 lit1-tk-luc reporter; % of Δ7-dafachronic acid response; activation, % at 6.8 µM; AID 743032, 2013; 3,400 compounds, 61% hits;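 active = mean activation across triplicate tests above the threshold derived from the earlier primary screen, cut at about 5.5% in these data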;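 also: 0% = DMSO only wells and 100% = 3 µM Δ7-dafachronic acid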
# * marks the source's active call; other numbers are inactive results; . = no result shown. Sampled rows, rich in hits. Any-hit rate of the full collection: about 4.8%.
SMILES,hcDAF12 agonist,ssDAF-12 act,DAX1 inh-1,SMARCA2 act,hgDAF12 agonist,DAX1 inh-2,LXRb hcDAF ctr,hcDAF12 ag
Cc1ccc(N/N=C(\C#N)C(=N)N2CCCCC2)cc1,6.9*,1.2*,3,4,19*,7.4*,2,11*
Cc1ccsc1C(=O)N1CCc2ccccc2C1,0,0,0,0,2,2,.,.
O=C(NCc1cccs1)C(NS(=O)(=O)c1cccc2nsnc12)c1ccccc1 (stereo unspecified),7.1*,1,0,-5,-2,0,0,1
COP1(=O)CCOCC[C@H](CC(C)C)NC(=O)[C@H](CC(C)C)N1 (stereo partly specified),0,-2,.,.,0,.,.,.
Clc1ccc2nc(-c3ccc4c(c3)OCO4)cn2c1,7.5*,-1,3.7*,-1,5,-1,1,7.1*
C[C@H](NC(=O)[C@H](Cc1ccccc1)NC(=O)c1cc2cc(Cl)ccc2n1C)C(=O)O,6.8*,0,0,-2,1,0,0,4
COc1ccc(-n2c(SCC(=O)NCC3CCCO3)nc3c([nH]c4ccccc43)c2=O)cc1OC (stereo unspecified),8.1*,0,-1,-1,10*,0,0,5
O=C(O)C(Cc1c[nH]c2ccccc12)N1Cc2ccccc2C1=O (stereo unspecified),6.9*,3.0*,1,1,8,4,1,8.0*
CC(C)c1ccc(-c2cc(C(=O)NN3CCN(C)CC3)c3ccccc3n2)cc1,7.3*,1,2,1,9,-2,0,6.0*
Cn1c(=O)c2c(nc(SCCN3CCOCC3)n2Cc2ccccc2Cl)n(C)c1=O,-2,-2,-1,-1,-4,-1,.,.
COc1ccc(/C=C/C(=O)Nc2cc(C)nn2-c2nc3ccccc3[nH]2)cc1,-3,-1,0,-3,1,0,.,.
CC(C)=NNc1nc(-c2ccccc2)cs1,7.2*,0,0,2,5,2,0,2
Nc1[nH]c2cc(C(F)(F)F)ccc2c1C(=O)N1CCN(CCc2ccccc2)CC1,4,1,0,-4,0,.,.,.
Cc1ccc(NC(=O)c2ccc3nc[nH]c3c2)nc1,8.9*,0,9.6*,4,7,1,1,5
COc1ccccc1N1CCN(C(=O)c2ccc3c(c2)nc(C)n3-c2cc(OC)c(OC)c(OC)c2)CC1,-1,-2,-1,-6,-1,.,.,.
C/C(=N\Nc1nc(C(C)(C)C)cs1)c1ccccc1,7.0*,2.2*,1,5,13*,6.6*,1,8.6*
CCc1cc(C(=O)O)c(NC(=O)/C=C/c2ccc(OC)c(OC)c2)s1,-1,-2,0,-1,-2,0,.,.
Cc1nn(-c2ccccc2)c2c1C1(C(=O)N(C)c3ccccc31)N(c1ccccc1)C(=O)N2 (stereo unspecified),6.6*,0,2,-2,3,-2,0,4
COc1ccc2oc(C(=O)NN3C(C)CCCC3C)c(C)c2c1 (stereo unspecified),-1,-2,1,-2,-4,0,.,.
Cc1ccc(OCCCCN2CCC(C)CC2)c(Br)c1,-1,-2,0,-3,0,0,.,.
